# Laboratory results reported in PubChem BioAssay AID2283097 (EPA ToxCast).
# Results filed as inconclusive are left out. Calls of active or inactive are those of the source. The calls were made as follows: active = hit-call score of the fitted dose curve at least 0.9, where 1 is the maximum; inconclusive = response in the unintended direction; inactive = score below 0.9.
# Biological target: human CYP1B1, CYP1B1 (gene 1545) (UniProt Q16678)
# Assay: NVS_ADME_hCYP1B1: NovaScreen (NVS) CYP450-related Enzyme Activity (ADME) Assay for human CYP1B1
# Method: NVS_ADME_hCYP1B1 is a biochemical, single-readout assay that uses extracted gene-proteins in a cell-free assay. Measurements were taken 1 hour after chemical dosing in a 96-well plate.NVS_ADME_hCYP1B1 is one of one assay component(s) measured or calculated from the NVS_ADME_hCYP1B1 assay. It is designed to make measurements of enzyme activity, a form of enzyme reporter, as detected with fluorescence intensity signals by Fluorescence technology.Data from the assay component NVS_ADME_hCYP1B1 was analyzed into 1 assay endpoint. This assay endpoint, NVS_ADME_hCYP1B1, was analyzed in the positive analysis fitting direction relative to Acetonitrile as the negative control and baseline of activity. Using a type of enzyme reporter, loss-of-signal activity can be used to understand changes in the enzymatic activity as they relate to the gene CYP1B1. Furthermore, this assay endpoint can be referred to as a primary readout, because this assay has produced multiple assay endpoints where this one serves a enzymatic activity function. To generalize the intended target to other relatable targets, this assay endpoint is annotated to the cyp intended target family, where the subfamily is xenobiotic metabolism.
# Binding assays used specific radioligands (tritiated, iodinated) with non-radioactive competitive displacement ligands in agonist or antagonist protocols (as indicated) and various reference compounds and inhibitors to titrate specific binding to receptors and transporters. Most enzyme assays (CYPs, kinases, phosphatases, proteases, HDACs) used recombinant protein and specific substrates (fluorescence mostly, some colorimetric and radioactive) and inhibitors, followed by a biochemical separation of substrate and product. All assays for the biochemical HTS were initially run in duplicate at a single concentration (10 uM for CYP450 assays and 25 uM for all others). Assay-chemical combinations meeting a pre-defined threshold (e.g., 30% inhibition and other criteria defined below) were then run in singleton concentration-response format with maximum concentration of 20 uM for CYPs and 50 uM for all others. Each assay was run with positive and negative controls, and concurrent controls on every plate. The follow-up (secondary) screen tested active chemical-pairs in concentration series, as well as a few additional assays not tested in the primary screen, some selected negative inactives, and several cases re-run in the concentration series for confirmatory purposes.
# Chain of human CYP1B1, CYP1B1 (gene 1545) (Q16678 whole entry, looked up): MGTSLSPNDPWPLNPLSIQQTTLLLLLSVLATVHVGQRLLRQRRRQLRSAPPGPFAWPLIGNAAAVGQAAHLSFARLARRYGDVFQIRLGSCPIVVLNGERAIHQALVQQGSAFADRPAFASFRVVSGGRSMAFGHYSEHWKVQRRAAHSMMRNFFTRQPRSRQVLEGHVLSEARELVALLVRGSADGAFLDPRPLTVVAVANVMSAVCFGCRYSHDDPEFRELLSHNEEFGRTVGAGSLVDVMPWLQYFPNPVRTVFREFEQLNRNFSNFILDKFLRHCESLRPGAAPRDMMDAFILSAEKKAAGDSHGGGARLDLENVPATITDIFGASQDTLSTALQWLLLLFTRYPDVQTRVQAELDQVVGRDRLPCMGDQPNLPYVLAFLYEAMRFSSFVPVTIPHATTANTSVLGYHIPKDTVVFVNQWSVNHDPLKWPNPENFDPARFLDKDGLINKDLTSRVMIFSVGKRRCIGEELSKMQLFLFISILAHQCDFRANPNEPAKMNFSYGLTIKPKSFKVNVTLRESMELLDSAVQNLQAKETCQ
Structure (SMILES),AC50,outcome
COP(=S)(OC)SCn1nnc2ccccc2c1=O,498 nM (active),–
CCCN(CCOc1c(Cl)cc(Cl)cc1Cl)C(=O)n1ccnc1,–,inactive
Cc1ccc(-c2c(Cl)nc(C#N)n2S(=O)(=O)N(C)C)cc1,–,inactive
Cc1ccn2nc(S(=O)(=O)Nc3c(F)cccc3F)nc2n1,–,inactive
